Read-outs that look alike come from different tables or passages of the source.

Test systems include GRK7; GSK3A; GSK3B; HCK; HIPK1; HIPK2; HIPK3; HIPK4; HPK1.
Holding throughout (conditions): n = 1
The subject of the next assay is T1, HASPIN.
T1 construct: gene GSG2

[1] abbreviates: concentration: 1 μM, replicates: in singlicate.
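Further: KINOMEscan kinase panel screen.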

In the case of `COc1cccc(NC(=O)NC2CCN(c3ccnc(Nc4ccc(F)cc4)n3)C2)c1` (stereo not drawn) [GSK1379721], the “%Inh” value with GRK7 (setting [1]) is 0%; in the assay on GSK3A (setting [1]) it was 21%; with GSK3B (setting [1]), 10%; in the assay with HASPIN (setting [1]), 0%; in the assay with HCK (setting [1]), 0%; in the assay with HIPK1 (setting [1]), 0%. The “%Inh” value is reported as 0% in the assay on HIPK2 (setting [1]), 7% in the assay with HIPK3 (setting [1]), 0% in the assay with HIPK4 (setting [1]) and 59% with HPK1 (setting [1]).
Take `Cn1ccc2ncnc(Oc3cccc(C(=O)Nc4ccccc4)c3)c21`: the “%Inh” value with GRK7 (setting [1]) was determined as 21%; with GSK3A (setting [1]) it was 24%; with GSK3B (setting [1]), 2%; in the assay on HASPIN (setting [1]), 37%; with HCK (setting [1]) it was 8%; in the assay with HIPK1 (setting [1]), 0%. The “%Inh” value is given as 30% with HIPK2 (setting [1]), 5% in the assay with HIPK3 (setting [1]), 0% in the assay with HIPK4 (setting [1]) and 2% in the assay with HPK1 (setting [1]).
Consider `Cl.NC(=O)c1cccc(Nc2nccc(Nc3ccc(Oc4cccc(Cl)c4)c(Cl)c3)n2)c1` [GW659008], for which the “%Inh” value amounted to 0% in the assay with GRK7 (setting [1]); 0% in the assay with GSK3A (setting [1]); 0% with GSK3B (setting [1]); 0% in the assay on HASPIN (setting [1]); 72% in the assay with HCK (setting [1]); 0% in the assay with HIPK1 (setting [1]). The “%Inh” value in the assay with HIPK2 (setting [1]) stood at 0%; in the assay with HIPK3 (setting [1]) it was 0%; in the assay with HIPK4 (setting [1]), 0%; in the assay with HPK1 (setting [1]) it was 37%.
Take `Cc1ccc(NC(=O)Nc2cccc(C(F)(F)F)c2)cc1` [GSK955403]: the “%Inh” value turned out to be 10% with GRK7 (1 µM); 0% with GSK3A (1 µM); 0% with GSK3B (1 µM); 12% in the assay with HASPIN (1 µM); 0% in the assay on HCK (1 µM); 8% in the assay with HIPK1 (1 µM). The “%Inh” value in the assay with HIPK2 (1 µM), in the assay with HIPK3 (1 µM), in the assay on HIPK4 (1 µM) and with HPK1 (1 µM) was 0% each time.
With `O=S(=O)(c1ccc(-c2ccnc3[nH]ccc23)cc1)N1CCCC1` [GSK846226], the “%Inh” value with GRK7 (setting [1]) is reported as 0%; in the assay on GSK3A (setting [1]) it was 15%; with GSK3B (setting [1]) it was 16%; with HASPIN (setting [1]), 12%; in the assay on HCK (setting [1]), 0%; in the assay on HIPK1 (setting [1]) it was 45%. For the same compound, the “%Inh” value worked out at 0% with HIPK2 (setting [1]), 48% in the assay with HIPK3 (setting [1]), 23% in the assay on HIPK4 (setting [1]) and 25% with HPK1 (setting [1]).
As for `O=C(Nc1n[nH]c2nc(-c3nccs3)c(Br)cc12)C1CCCC1` [SB-742609], the “%Inh” value in the assay on GRK7 (setting [1]) is 0%; in the assay with GSK3A (setting [1]) it was 96.8%; in the assay with GSK3B (1 µM), 59%; with HASPIN (setting [1]), 0%; with HCK (setting [1]), 0%; in the assay on HIPK1 (setting [1]), 0%. Further, the “%Inh” value came out at 0% in the assay on HIPK2 (setting [1]), 20% with HIPK3 (setting [1]), 8% in the assay with HIPK4 (setting [1]) and 33% in the assay with HPK1 (setting [1]).
For `CC(=O)Nc1nc2cnc(Nc3cc(NC(=O)c4cccc(CCC#N)c4)ccc3C)nc2s1`, the “%Inh” value in the assay with GRK7 (setting [1]) is on record as 6%; with GSK3A (setting [1]) it was 0%; in the assay on GSK3B (setting [1]), 0%; in the assay with HASPIN (setting [1]), 21%; with HCK (setting [1]) it was 21%; in the assay with HIPK1 (setting [1]) it was 15%. In addition, the “%Inh” value with HIPK2 (setting [1]) is 20%; in the assay with HIPK3 (setting [1]), 6%; in the assay on HIPK4 (setting [1]), 5%; in the assay on HPK1 (setting [1]), 0%.
Take `CCn1c(-c2cccnc2O)nc2cnccc21` [SB-736715]: the “%Inh” value amounted to 0% with GRK7 (setting [1]); 0% in the assay with GSK3A (setting [1]); 0% in the assay with GSK3B (setting [1]); 0% in the assay with HASPIN (setting [1]); 0% with HCK (setting [1]); 11% in the assay on HIPK1 (setting [1]). For the same compound, the “%Inh” value in the assay on HIPK2 (setting [1]) is listed as 0%; with HIPK3 (setting [1]) it was 0%; with HIPK4 (setting [1]), 0%; in the assay on HPK1 (setting [1]) it was 4%.
Take `Cl.O=C(Nc1cccc(-c2nn3ncccc3c2-c2ccnc(Nc3cccnc3)n2)c1)c1c(F)cccc1F` [GSK312879]: the “%Inh” value in the assay with GRK7 (setting [1]) was 0%; in the assay with GSK3A (setting [1]) it was 48%; in the assay with GSK3B (setting [1]), 25%; with HASPIN (setting [1]), 0%; in the assay on HCK (setting [1]) it was 52%; in the assay on HIPK1 (setting [1]), 0%. Besides, the “%Inh” value is listed as 0% in the assay on HIPK2 (setting [1]), 11% in the assay with HIPK3 (setting [1]), 0% in the assay with HIPK4 (setting [1]) and 31% in the assay on HPK1 (setting [1]).

These data come from paper PMC5540273 (PLoS ONE, 2017).
